Screening results: PubChem, National Center for Advancing Translational Sciences (NCATS)
S-ASM inh = blocks human secretory acid sphingomyelinase. P17405. 340,000 tested, 0.006% active. Potency, µM (series often up to 57.5 µM), most hits filed as inhibitors. placental ASM, HMU-PC fluorogenic substrate, 60 min
Target sequence (P17405 47-631 limits assumed): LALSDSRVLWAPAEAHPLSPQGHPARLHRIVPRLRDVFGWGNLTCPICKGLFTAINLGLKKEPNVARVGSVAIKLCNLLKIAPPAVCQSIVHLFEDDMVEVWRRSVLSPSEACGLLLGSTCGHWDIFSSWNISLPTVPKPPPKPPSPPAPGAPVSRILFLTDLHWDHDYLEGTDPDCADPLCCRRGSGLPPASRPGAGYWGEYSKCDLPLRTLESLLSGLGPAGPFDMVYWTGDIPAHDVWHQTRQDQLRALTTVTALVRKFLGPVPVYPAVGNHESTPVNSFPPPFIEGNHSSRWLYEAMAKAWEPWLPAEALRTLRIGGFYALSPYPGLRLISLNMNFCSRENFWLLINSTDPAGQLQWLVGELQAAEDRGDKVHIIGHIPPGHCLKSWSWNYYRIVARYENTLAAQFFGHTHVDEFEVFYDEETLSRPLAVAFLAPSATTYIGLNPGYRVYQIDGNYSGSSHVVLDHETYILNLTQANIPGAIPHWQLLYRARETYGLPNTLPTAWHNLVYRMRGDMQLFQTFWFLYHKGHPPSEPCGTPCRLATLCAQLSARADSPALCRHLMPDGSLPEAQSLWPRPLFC
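Fluorogenic HMU-PC substrate (9 uM final) is turned over by placental ASM in 60 min at 37 C after a 10 min compound preincubation. Reaction ended by alkaline stop (pH 10), with fluorescence read at 386/447 nm.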
IL1B secr inh = inflammasome signaling inhibition, IL-1 beta readout | THP-1 LPS/ATP IL-1B secretion, AlphaLISA, 16 h; hits give low values | activity change, % at 57.5 µM | 360,000 tested, 4.7% active | AID 743279; in the data active = activity change below about -50%; inconclusive = mostly about -30% to -49%
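THP-1 cells pretreated 1 hr with compounds (up to 57.5 uM final), then stimulated with LPS (250 ng/mL final) plus ATP (1.25 mM final); secreted IL-1B measured by AlphaLISA after 16 hr, decreased signal indicating inhibition.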
TDP1 cell CPT = DT40-hTDP1 cell growth loss with CPT; chicken DT40 Tdp1-/-;hTDP1 cells + 20 nM CPT, ATP luminescence, 48 h; Potency, µM (highest dose often 46.2 µM), most hits filed as inhibitors; 420,000 tested, 12% active; AID 686979; note: nearly all actives have a fitted effect of over 55% in size
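Chicken DT40 Tdp1-/- cells complemented with human TDP1, 400 cells/well, exposed to compounds plus 20 nM camptothecin for at least 48 h at 37 C; viability read as ATP content by CellTiter-Glo luminescence.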
TGFb inhibitor = blocks TGF-b signaling; HepG2 CAGA-GFP TGF-b/SMAD3 reporter, GFP fluorescence, 18 h; TGF-beta stimulated, 500 pg/mL final; Potency, µM (top dose mostly 46.1 µM), most hits filed as inhibitors; 410,000 tested, 1.2% active; AID 588855; note: nearly all actives have a fitted effect of over 65% in size
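HEPG2 CAGA-GFP, 1000 cells/well; 2 h settle, 37 C; cpd via pin tool; TGF-b 500 pg/mL final; 18 h, 37 C; GFP imaging ex488/em500-530; %Activity normalised to -TGF-b and +DMSO controls; CRC fit, curve class.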
HepG2 tox = HepG2 cytotoxicity, counter-screen for TGF-b inhibitors | HepG2 CAGA-GFP viability, ATP luminescence, 18 h | Potency, µM (highest dose often 46.1 µM), most hits filed as cytotoxic | 410,000 tested, 0.76% active | AID 588856
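CellTiter-Glo luminescence gave cytotoxicity after 18 hours at 37 degrees C. The cells were HepG2 CAGA-GFP in 1% FBS DMEM, stimulated with 500 pg/mL TGF-beta after compound addition. %Activity was normalised to no-cell wells (complete cell-killing) and DMSO (no toxicity), and curves were fitted and classified.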
DT40 TDP1 no CPT = qHTS for Inhibitors of human tyrosyl-DNA phosphodiesterase 1 (TDP1): qHTS in cells in absence of CPT; DT40 Tdp1-/- hTDP1 cells, no CPT, ATP luminescence, 48 h; Potency, µM (highest dose often 46.2 µM), most hits filed as inhibitors; 420,000 tested, 15% active; AID 686978, 2013; note: nearly all actives have a fitted effect of over 55% in size
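Seeded 400 DT40-hTDP1 cells/well (vehicle DMSO, no 20 nM CPT); pinned compounds; ≥48 hr at 37 °C; CellTiter-Glo luminescence as viability measure.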
A number is an active result. In the library only some 19% were active in any assay of this set; here they are far more common. Unless noted, calls come from the whole dose curve; as a rule, active = well fitted curve in the direction sought with a large enough effect; inconclusive = small, poorly fitted or top-dose-only effect, or another doubt; inactive = no such curve, though single readings can be large; an effect the other way counts as inactive or inconclusive.

`Cc1ncc(CN2CCCC(C(=O)Nc3ccc(-c4cccc(F)c4)cc3)C2)s1` (stereo unspecified) gave S-ASM inh inactive, IL1B secr inh inconclusive, TDP1 cell CPT inconclusive, TGFb inhibitor inconclusive, HepG2 tox inactive and DT40 TDP1 no CPT inconclusive.
For Nc1ccn([C@@H]2O[C@H](CO)[C@@H](O)[C@@H]2O)c(=O)n1 the results were S-ASM inh inactive, IL1B secr inh inactive, TDP1 cell CPT 0.116µM, TGFb inhibitor inactive, HepG2 tox inactive and DT40 TDP1 no CPT 0.164µM.
`COCCCNC(=O)c1ccc2c(c1)nc1n2CCCCC1` gave TDP1 cell CPT inactive, TGFb inhibitor inactive, HepG2 tox inactive and DT40 TDP1 no CPT inactive.
`CCOc1ccc(CCNC(=O)c2nnc(Cc3ccc(Cl)cc3Cl)o2)cc1OCC` gave TDP1 cell CPT inactive, TGFb inhibitor inactive, HepG2 tox inactive and DT40 TDP1 no CPT inactive.
For COc1ccc(N2CCN(C(=O)c3ccc(NS(=O)(=O)c4cccs4)cc3)CC2)cc1 the results were S-ASM inh inactive, IL1B secr inh inactive, TDP1 cell CPT inconclusive, TGFb inhibitor inactive, HepG2 tox inactive and DT40 TDP1 no CPT 13µM.
Cc1c(C(=O)NCc2cccc([N+](=O)[O-])c2)sc(=O)n1Cc1ccc(C(C)C)cc1 was read as IL1B secr inh inconclusive, TDP1 cell CPT inconclusive, TGFb inhibitor inconclusive, HepG2 tox inactive and DT40 TDP1 no CPT inconclusive.
For O=C(O)CSCC(=O)N1CCN(S(=O)(=O)c2cc(Cl)cc(Cl)c2)CC1 the results were S-ASM inh inactive, IL1B secr inh inactive, TDP1 cell CPT inactive, TGFb inhibitor inactive, HepG2 tox inactive and DT40 TDP1 no CPT inactive.
For Cc1cc(NC(=O)Nc2cccc3ccccc23)no1 the results were S-ASM inh inactive, IL1B secr inh inactive, TDP1 cell CPT 9.2µM, TGFb inhibitor inactive, HepG2 tox inactive and DT40 TDP1 no CPT inconclusive.
For CCOc1cc(-c2nc(-c3ccccc3)c(-c3cc([N+](=O)[O-])ccc3C)[nH]2)ccc1O the results were S-ASM inh inconclusive, IL1B secr inh inactive, TDP1 cell CPT inconclusive, TGFb inhibitor inconclusive, HepG2 tox inactive and DT40 TDP1 no CPT 23µM.
O=C1CC(C(=O)N2CCCc3ccccc32)CN1c1ccc(Cl)cc1 (stereo unspecified) was read as S-ASM inh inactive, IL1B secr inh inactive, TDP1 cell CPT inactive, TGFb inhibitor inactive, HepG2 tox inactive and DT40 TDP1 no CPT inconclusive.
For CCc1nc2c(OCc3ccc(Cl)cc3)cccn2c1N(C)C(=O)C1CC1 the results were IL1B secr inh inactive, TDP1 cell CPT inconclusive, TGFb inhibitor inactive, HepG2 tox inactive and DT40 TDP1 no CPT inconclusive.
For CSc1ncccc1C(=O)NCC(c1cccs1)N1CCOCC1 (stereo unspecified) the results were S-ASM inh inactive, IL1B secr inh inactive, TDP1 cell CPT inactive, TGFb inhibitor inconclusive, HepG2 tox inactive and DT40 TDP1 no CPT inactive.
For Nc1nc(SCc2cccc([N+](=O)[O-])c2)n[nH]1 the results were S-ASM inh inactive, IL1B secr inh inactive, TDP1 cell CPT inactive, TGFb inhibitor inactive, HepG2 tox inactive and DT40 TDP1 no CPT inactive.
For COc1cccc(Nc2nnc(-c3cc4ccc(O)cc4oc3=O)s2)c1 the results were TDP1 cell CPT inconclusive, HepG2 tox inactive and DT40 TDP1 no CPT 23µM.
For O=c1cc(-c2cccc(F)c2)oc2ccccc12 the results were S-ASM inh inactive, IL1B secr inh inactive, TDP1 cell CPT inconclusive, TGFb inhibitor inactive, HepG2 tox inactive and DT40 TDP1 no CPT inconclusive.
Screening O=C(Nc1cc([N+](=O)[O-])c2[nH]c(=O)c3ccccc3c2c1)C(F)(F)F returned S-ASM inh inactive, IL1B secr inh inactive, TDP1 cell CPT 0.29µM, TGFb inhibitor inactive, HepG2 tox inactive and DT40 TDP1 no CPT 1.8µM.
